Assay results as given in PubChem BioAssay (NCATS).
Several values for one entry are separate records, joined by “and”; a condition that tells them apart may be missing. Identical values can stand only once. Results filed as inconclusive are left out. A call without a number means that no potency is given here. Some compounds were tested as several samples or in several runs, with calls that do not always agree. Activity calls are given as the source filed them. The call rests on the fitted dose curve; in most records, active means well fitted inhibition curve with a large enough effect; inconclusive means small, poorly fitted or top-dose-only effect; inactive means no such curve, though single readings can be large or run the other way.

Assay: Primary qHTS for inhibitors of nuclear receptor binding SET domain protein 2 (NSD2) in an RCH-ACV wild type WT cells (2C) (AID 1645877); further: nearly all actives have a fitted effect of over 70% in size
Potency means the concentration at half of the fitted maximal effect.

Compound: Cc1cc(O)cc2c1O[C@](C)(CCC[C@H](C)CCC[C@H](C)CCCC(C)C)CC2
- Potency: inactive

Compound: C[C@@H]1CCN(C(=O)[C@H](CCCN=C(N)N)NS(=O)(=O)c2cccc3c2NC[C@H](C)C3)[C@@H](C(=O)O)C1
- Potency: inactive

Compound: C/C(=C(\CCOP(=O)(O)O)SC(=O)c1ccccc1)N(C=O)Cc1cnc(C)nc1N
- activity change, negative = cell killing: -1.42% [at 4.96 µM] (inactive)

Compound: Cc1cc2c(cc1S(N)(=O)=O)S(=O)(=O)CCC2
- Potency: inactive

Compound: O=C1N=C(O)CN1/N=C/c1ccc(-c2ccc([N+](=O)[O-])cc2)o1
- Potency: inactive

Compound: CCCCN(CCCC)CCCOC(=O)c1ccc(N)cc1
- Potency: inactive

Compound: C[C@@H]1CN(c2c(F)c(F)c3c(=O)c(C(=O)O)cn(C4CC4)c3c2F)C[C@H](C)N1
- Potency: inactive

Compound: Oc1ccc(C(O)CNCCCCCCNCC(O)c2ccc(O)c(O)c2)cc1O (stereo not given)
- Potency: inactive

Compound: CCN(CC)CCNC(=O)c1c(C)[nH]c(/C=C2\C(=O)Nc3ccc(F)cc32)c1C
- Potency: 2.99 µM (active) and 3.72 µM (active)

Compound: O=C(O)CC(O)C(=O)O (stereo not given)
- Potency: inactive

Compound: CC(=O)Oc1c(C)c(C)c2c(c1C)CC[C@@](C)(CCC[C@H](C)CCC[C@H](C)CCCC(C)C)O2
- Potency: inactive

Compound: CC12CCC(CC1)C(C)(C)O2
- Potency: inactive

Compound: Nc1ccc(S(=O)(=O)Nc2ccccc2)cc1
- Potency: inactive

Compound: CCCCCCCCCCCCCCCCCCOCC(O)CO (stereo not given)
- Potency: inactive

Compound: N[C@H]1C(O)O[C@H](CO)[C@@H](O)[C@@H]1O (stereo not given in full)
- Potency: inactive

Compound: COc1cc2[nH]c(=O)[nH]c(=O)c2cc1OC
- Potency: inactive

Compound: C[C@]12CC[C@@H]3c4ccc(O)cc4CC[C@H]3[C@@H]1CC[C@@H]2OC(=O)CCC1CCCC1
- Potency: inactive

Compound: CCCCN1CCCC[C@H]1C(=O)Nc1c(C)cccc1C
- Potency: inactive

Compound: N[C@@H](CSSC[C@H](N)C(=O)O)C(=O)O
- activity change, negative = cell killing: 2.98% [at 0.588 µM] (inactive)

Compound: C[C@](N)(Cc1ccc(O)cc1)C(=O)O
- outcome: inactive [at 4.96 µM]

Compound: [O-][n+]1cccc(CO)c1
- Potency: inactive

Compound: CC(COc1ccccc1)NC(C)C(O)c1ccc(O)cc1 (stereo not given)
- Potency: inactive

Compound: Cn1c(=O)c2c(ncn2CC2OCCO2)n(C)c1=O
- Potency: inactive

Compound: OCC(CO)N[C@H]1C[C@](O)(CO)[C@@H](O)[C@H](O)[C@H]1O
- Potency: inactive

Compound: COc1ccc(S(=O)(=O)Nc2nnc(CC(C)C)s2)cc1
- Potency: inactive

Compound: CC1(C)CO[C@@H](CC(=O)O)CN1
- Potency: inactive

Compound: OCC(O)CN1CCN(c2ccccc2)CC1 (stereo not given)
- Potency: inactive

Compound: O=Cc1ccccc1C=O
- Potency: inactive

Compound: Nc1ncnc2c1ncn2[C@@H]1O[C@H](CO)[C@@H](O)[C@H]1O
- Potency: 5.96 µM (active) and inactive

Compound: O=C1O[C@H]([C@@H](O)CO)C(O)=C1O
- Potency: inactive

Compound: CCCOC(=O)c1ccccc1
- Potency: inactive

Compound: CCC(=O)c1ccc(O)cc1
- Potency: inactive

Compound: C[C@H](NC(CCc1ccccc1)C(=O)O)C(=O)N1CCC[C@H]1C(=O)O (stereo not given in full)
- Potency: inactive

Compound: CC(=O)OCC(=O)[C@@]1(O)CC[C@H]2[C@@H]3CCC4=CC(=O)CC[C@]4(C)[C@H]3C(=O)C[C@@]21C
- Potency: inactive

Compound: CCN(CC)CCNC(C(=O)OCCC(C)C)c1ccccc1 (stereo not given)
- Potency: inactive

Compound: O=C(O)CN1C(=O)c2cccc3cccc(c23)C1=O
- Potency: inactive

Compound: CC(=O)CCC(=O)O
- Potency: inactive

Compound: CCOc1ccc2ccccc2c1C(=O)N[C@@H]1C(=O)N2[C@@H]1SC(C)(C)[C@@H]2C(=O)O
- Potency: inactive

Compound: CO/N=C(\C(=O)N[C@@H]1C(=O)N2C(C(=O)O)=C(CSc3nc(=O)c(O)nn3C)CS[C@H]12)c1csc(N)n1
- Potency: inactive

Compound: CC(=O)Nc1ccc(/C=N/NC(N)=S)cc1
- Potency: 16.8 µM (active)

Compound: CC[C@@]1(c2ccccc2)NC(=O)N(C)C1=O
- Potency: inactive

Compound: C=CCn1c(=O)n([C@@H]2O[C@H](CO)[C@@H](O)[C@H]2O)c2nc(N)[nH]c(=O)c21
- Potency: inactive

Compound: COc1cc(C(=O)N2CCOCC2)cc(OC)c1OC
- Potency: inactive

Compound: O=S(=O)(O)NC1CCCCC1
- Potency: inactive

Compound: CCCCC(CC)COC(=O)c1ccccc1O (stereo not given)
- Potency: inactive

Compound: NC(=O)c1ncn([C@@H]2O[C@H](CO)[C@@H](O)[C@H]2O)c1N
- Potency: inactive

Compound: O=C(O)c1ccccn1
- Potency: inactive

Compound: C[C@@H]1C[C@H]2[C@@H]3C[C@H](F)C4=CC(=O)C=C[C@]4(C)[C@@]3(F)[C@@H](O)C[C@]2(C)[C@@]1(O)C(=O)CO
- Potency: 2.7 nM (active) and 5.2 nM (active)

Compound: C#CCN(C)Cc1ccccc1
- Potency: inactive

Compound: CCCCN(CCCC)CC(O)c1cc(Cl)cc2c1-c1ccc(Cl)cc1/C2=C/c1ccc(Cl)cc1 (stereo not given)
- Potency: 13.3 µM (active)
